Data taken from the supplement of paper PMC10849652.
About 8,800 targets were measured; listed, in parts, are those with a hit and a random draw of the rest. About 0.5% of all pairs of compound and target were hits.

Assays:
Assay in all cases: log2 fold change, soluble protein after heating vs DMSO (PISA); higher = thermal stabilisation; K562 lysate, 10 uM; active = over 0.2 and 3.5 SD of the protein, either way, in both replicates (recomputed)
[1] = compound: Cc1cn(-c2cc(NC(=O)c3ccc(C)c(Nc4nccc(-c5cccnc5)n4)c3)cc(C(F)(F)F)c2)cn1 [nilotinib]
Method in brief: (§1)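 Values give the log-two fold change in thermal stability against solvent controls, from duplicates. Crude K562 extract at 1 mg/mL protein, made by dounce homogenisation in PBS pH 7.4 with 1 mM MgCl2, was treated with 10 μM compound for 30 min. After 3 min heating across 48°C-58°C, aliquots were pooled, adjusted to 0.5% NP-40 at 4°C and centrifuged at 21,000xg for 90 min. The supernatant was measured by TMTpro 16plex LC-MS/MS with channel sums equalised.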

[2] = compound: Cc1nc(Nc2n[nH]c3c2CN(C(=O)N[C@H](CN(C)C)c2ccccc2)C3(C)C)c2sccc2n1
Method in brief: as §1

[3] = compound: Cc1nc(Nc2ncc(C(=O)Nc3c(C)cccc3Cl)s2)cc(N2CCN(CCO)CC2)n1 [dasatinib]
Method in brief: as §1

[4] = compound: Cc1ncc(-c2ccnc(Nc3ccc(S(C)(=O)=O)cc3)n2)n1C(C)C
Method in brief: as §1

[5] = compound: Cn1cc(-c2ccc3c(c2)CCN3C(=O)Cc2cccc(C(F)(F)F)c2)c2c(N)ncnc21
Method in brief: as §1

[6] = compound: Cn1cc(CNCC2CCN(c3ncc(C(=O)NO)cn3)CC2)c2ccccc21 [quisinostat]
Method in brief: as §1

[7] = compound: Cn1cncc1[C@@](N)(c1ccc(Cl)cc1)c1ccc2c(c1)c(-c1cccc(Cl)c1)cc(=O)n2C [tipifarnib]
Method in brief: as §1

[8] = compound: NC(=O)Nc1cc(-c2cccc(F)c2)sc1C(=O)N[C@H]1CCCNC1
Method in brief: as §1

[9] = compound: NC(=O)c1cnc(N[C@@H]2CCCC[C@@H]2N)nc1Nc1cccc(-n2nccn2)c1
Method in brief: as §1

[10] = compound: NC1(c2ccc(-c3nc4ccn5c(=O)[nH]nc5c4cc3-c3ccccc3)cc2)CCC1
Method in brief: as §1

Measured: log2 fold change

STARD3 isoform 3 (UniProt Q14849)
active: [3] 0.272
inactive: [1] -0.06 | [2] -0.008 | [4] 0.063 | [5] 0.02 | [6] 0.027 | [7] -0.047 | [8] -0.039 | [9] 0.015 | [10] 0.026

SRRT (UniProt Q9BXP5)
inactive: [1] -0.013 | [2] -0.028 | [3] -0.087 | [4] -0.005 | [5] 0.026 | [6] -0.058 | [7] 0.013 | [8] 0.058 | [9] 0.016 | [10] -0.023

SMG1 (UniProt Q96Q15)
Chain of UniProt Q96Q15 (Q96Q15 whole entry, looked up): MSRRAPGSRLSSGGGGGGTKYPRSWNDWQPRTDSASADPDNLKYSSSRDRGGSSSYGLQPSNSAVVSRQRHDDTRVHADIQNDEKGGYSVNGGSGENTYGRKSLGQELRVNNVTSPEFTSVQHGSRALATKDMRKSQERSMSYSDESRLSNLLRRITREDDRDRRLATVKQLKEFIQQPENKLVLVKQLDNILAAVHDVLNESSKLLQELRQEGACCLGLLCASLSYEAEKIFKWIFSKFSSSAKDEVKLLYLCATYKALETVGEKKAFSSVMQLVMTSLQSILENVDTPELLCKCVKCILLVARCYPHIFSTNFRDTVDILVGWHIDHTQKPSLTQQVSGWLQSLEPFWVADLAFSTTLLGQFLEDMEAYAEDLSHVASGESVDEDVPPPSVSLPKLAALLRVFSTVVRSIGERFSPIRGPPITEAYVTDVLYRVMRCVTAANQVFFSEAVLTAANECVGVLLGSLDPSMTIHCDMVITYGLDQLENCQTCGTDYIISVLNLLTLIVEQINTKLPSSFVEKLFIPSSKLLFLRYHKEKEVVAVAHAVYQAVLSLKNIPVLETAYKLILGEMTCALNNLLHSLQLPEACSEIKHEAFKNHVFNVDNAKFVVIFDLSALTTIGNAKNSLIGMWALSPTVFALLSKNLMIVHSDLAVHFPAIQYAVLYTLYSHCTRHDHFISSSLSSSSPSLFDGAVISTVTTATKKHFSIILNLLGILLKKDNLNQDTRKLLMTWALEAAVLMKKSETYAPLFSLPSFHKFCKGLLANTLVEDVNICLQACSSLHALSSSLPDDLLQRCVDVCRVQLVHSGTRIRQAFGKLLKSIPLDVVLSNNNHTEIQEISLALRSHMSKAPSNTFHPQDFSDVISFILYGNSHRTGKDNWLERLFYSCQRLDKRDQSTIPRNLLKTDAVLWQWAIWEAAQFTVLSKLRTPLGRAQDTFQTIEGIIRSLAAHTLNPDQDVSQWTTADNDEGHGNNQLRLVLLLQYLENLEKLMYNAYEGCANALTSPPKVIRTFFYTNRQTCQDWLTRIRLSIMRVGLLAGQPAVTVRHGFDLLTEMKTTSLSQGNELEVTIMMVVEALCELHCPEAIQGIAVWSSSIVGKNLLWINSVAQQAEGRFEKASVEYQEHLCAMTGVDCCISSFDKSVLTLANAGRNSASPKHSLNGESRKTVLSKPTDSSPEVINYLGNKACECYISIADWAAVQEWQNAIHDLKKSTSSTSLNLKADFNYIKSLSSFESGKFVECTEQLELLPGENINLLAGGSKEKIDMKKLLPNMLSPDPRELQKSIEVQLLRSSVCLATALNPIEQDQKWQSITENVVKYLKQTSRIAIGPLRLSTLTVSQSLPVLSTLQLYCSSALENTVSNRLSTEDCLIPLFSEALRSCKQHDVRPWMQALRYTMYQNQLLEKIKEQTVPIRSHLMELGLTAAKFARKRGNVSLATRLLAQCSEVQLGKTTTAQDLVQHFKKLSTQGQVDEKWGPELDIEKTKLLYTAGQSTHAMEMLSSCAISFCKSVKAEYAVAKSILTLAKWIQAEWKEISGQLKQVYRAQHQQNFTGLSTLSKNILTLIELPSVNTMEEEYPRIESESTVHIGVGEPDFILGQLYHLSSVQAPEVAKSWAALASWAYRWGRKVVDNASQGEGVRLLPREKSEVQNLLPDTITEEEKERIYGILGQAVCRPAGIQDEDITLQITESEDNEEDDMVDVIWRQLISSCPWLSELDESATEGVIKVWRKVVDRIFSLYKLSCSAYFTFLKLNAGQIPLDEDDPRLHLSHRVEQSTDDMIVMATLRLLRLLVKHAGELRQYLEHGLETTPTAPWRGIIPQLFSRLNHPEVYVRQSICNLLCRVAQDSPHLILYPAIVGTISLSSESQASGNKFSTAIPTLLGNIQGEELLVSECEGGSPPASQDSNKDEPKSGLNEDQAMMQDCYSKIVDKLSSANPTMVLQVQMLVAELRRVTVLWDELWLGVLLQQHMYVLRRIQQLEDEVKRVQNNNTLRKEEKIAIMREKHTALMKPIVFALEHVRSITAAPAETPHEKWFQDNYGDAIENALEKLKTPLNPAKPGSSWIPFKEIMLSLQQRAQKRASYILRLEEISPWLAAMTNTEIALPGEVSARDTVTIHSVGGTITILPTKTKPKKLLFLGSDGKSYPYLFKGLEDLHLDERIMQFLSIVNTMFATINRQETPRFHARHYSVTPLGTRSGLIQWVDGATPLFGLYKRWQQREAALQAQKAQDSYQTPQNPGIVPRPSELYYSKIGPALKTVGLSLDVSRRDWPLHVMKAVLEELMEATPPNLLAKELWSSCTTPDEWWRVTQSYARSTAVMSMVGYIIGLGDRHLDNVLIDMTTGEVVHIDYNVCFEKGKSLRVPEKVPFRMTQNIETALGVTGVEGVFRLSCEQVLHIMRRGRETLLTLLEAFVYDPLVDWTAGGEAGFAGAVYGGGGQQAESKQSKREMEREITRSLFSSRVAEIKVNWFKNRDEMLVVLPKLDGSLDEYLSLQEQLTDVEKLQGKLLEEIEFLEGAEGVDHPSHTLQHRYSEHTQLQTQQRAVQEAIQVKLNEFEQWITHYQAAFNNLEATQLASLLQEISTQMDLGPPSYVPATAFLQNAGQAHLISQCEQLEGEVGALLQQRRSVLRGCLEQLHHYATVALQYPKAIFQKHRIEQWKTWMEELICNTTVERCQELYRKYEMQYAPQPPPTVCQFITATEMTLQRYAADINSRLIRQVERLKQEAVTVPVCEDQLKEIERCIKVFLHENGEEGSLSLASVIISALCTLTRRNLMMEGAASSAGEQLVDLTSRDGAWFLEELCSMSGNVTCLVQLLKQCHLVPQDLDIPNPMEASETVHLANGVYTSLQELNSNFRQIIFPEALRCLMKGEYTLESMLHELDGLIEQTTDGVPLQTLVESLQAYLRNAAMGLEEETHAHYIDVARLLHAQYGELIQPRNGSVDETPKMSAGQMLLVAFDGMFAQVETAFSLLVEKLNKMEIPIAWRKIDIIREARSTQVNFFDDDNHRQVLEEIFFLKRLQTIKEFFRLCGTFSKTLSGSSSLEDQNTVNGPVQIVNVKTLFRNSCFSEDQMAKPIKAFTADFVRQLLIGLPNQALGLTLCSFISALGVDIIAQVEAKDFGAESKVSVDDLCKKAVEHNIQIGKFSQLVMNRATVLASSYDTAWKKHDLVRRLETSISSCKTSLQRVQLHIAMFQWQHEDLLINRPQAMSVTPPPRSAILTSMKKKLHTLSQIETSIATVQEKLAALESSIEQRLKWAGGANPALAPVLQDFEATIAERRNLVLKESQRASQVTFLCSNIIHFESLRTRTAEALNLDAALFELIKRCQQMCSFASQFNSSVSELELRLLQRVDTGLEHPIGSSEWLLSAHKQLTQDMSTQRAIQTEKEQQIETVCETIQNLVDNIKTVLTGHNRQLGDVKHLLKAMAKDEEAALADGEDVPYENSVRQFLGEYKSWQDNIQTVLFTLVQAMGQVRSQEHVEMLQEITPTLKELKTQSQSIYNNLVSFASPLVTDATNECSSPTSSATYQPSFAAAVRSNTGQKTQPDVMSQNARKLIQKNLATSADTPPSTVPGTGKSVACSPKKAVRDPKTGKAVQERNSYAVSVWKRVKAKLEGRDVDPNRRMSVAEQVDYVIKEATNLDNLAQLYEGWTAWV
inactive: [1] -0.029 | [2] 0.026 | [3] -0.021 | [4] 0.038 | [5] 0.006 | [6] -0.05 | [7] -0.028 | [8] 0.061 | [9] 0 | [10] -0.032

SND1 (UniProt Q7KZF4)
inactive: [1] -0.008 | [2] -0.011 | [3] -0.028 | [4] -0.024 | [5] 0.038 | [6] -0.033 | [7] -0.003 | [8] 0.05 | [9] -0.007 | [10] -0.017

SLC38A1 (UniProt Q9H2H9)
inactive: [1] -0.001 | [2] 0.007 | [3] 0.001 | [4] -0.002 | [5] -0.041 | [6] -0.123 | [7] -0.032 | [8] -0.015 | [9] 0.001 | [10] -0.024

SVIP (UniProt Q8NHG7)
inactive: [1] -0.006 | [2] 0 | [3] -0.066 | [4] 0.089 | [5] -0.013 | [6] 0.034 | [7] 0.004 | [8] -0.095 | [9] -0.012 | [10] -0.004

TARDBP (UniProt Q13148)
inactive: [1] -0.146 | [2] -0.079 | [3] -0.005 | [4] -0.051 | [5] 0.007 | [6] -0.087 | [8] 0.136 | [9] 0.021 | [10] 0.027
active: [7] -0.554

SKA2 (UniProt Q8WVK7)
inactive: [1] -0.062 | [2] 0.015 | [3] 0.005 | [4] 0.005 | [5] 0.026 | [6] 0.122 | [7] -0.052 | [8] -0.022 | [9] 0.004 | [10] -0.023

SMARCA4 (UniProt P51532)
inactive: [1] -0.002 | [2] 0.023 | [3] -0.042 | [4] -0.019 | [5] 0.004 | [6] -0.029 | [7] -0.018 | [8] 0.043 | [9] 0.004 | [10] -0.024

STK36 (UniProt Q9NRP7)
active: [6] -1.31
inactive: [1] 0.081 | [2] -0.179 | [3] -0.142 | [4] -0.02 | [5] -0.113 | [7] -0.059 | [8] 0.059 | [9] 0.117 | [10] -0.265

SPNS1 (UniProt Q9H2V7)
inactive: [1] 0.04 | [2] -0.025 | [3] 0 | [4] -0.017 | [5] 0.028 | [6] -0.039 | [7] 0.069 | [8] -0.032 | [9] 0.013 | [10] -0.005

SMIM12 (UniProt Q96EX1)
inactive: [1] 0.014 | [2] 0.025 | [3] 0.09 | [4] 0.027 | [5] 0.061 | [6] -0.093 | [7] -0.023 | [8] 0.002 | [9] -0.016 | [10] -0.041

SLC25A36 (UniProt Q96CQ1)
inactive: [1] 0.081 | [2] -0.007 | [3] 0.012 | [4] 0.04 | [5] 0.085 | [6] 0.045 | [7] -0.119 | [8] -0.08 | [9] 0.003 | [10] -0.031

TADA3 (UniProt O75528)
Chain of UniProt O75528 (O75528 whole entry, looked up): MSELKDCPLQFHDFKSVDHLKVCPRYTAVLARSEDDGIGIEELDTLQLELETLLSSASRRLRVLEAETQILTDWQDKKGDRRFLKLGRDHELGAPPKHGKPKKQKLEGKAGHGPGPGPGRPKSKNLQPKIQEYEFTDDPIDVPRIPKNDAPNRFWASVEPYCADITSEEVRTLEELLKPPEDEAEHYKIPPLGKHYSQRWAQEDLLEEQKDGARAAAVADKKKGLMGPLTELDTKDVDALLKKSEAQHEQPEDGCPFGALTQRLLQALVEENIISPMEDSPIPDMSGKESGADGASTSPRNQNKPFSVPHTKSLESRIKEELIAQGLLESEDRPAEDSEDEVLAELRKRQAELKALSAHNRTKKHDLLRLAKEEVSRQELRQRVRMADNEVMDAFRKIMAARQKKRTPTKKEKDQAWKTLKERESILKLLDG
inactive: [1] -0.022 | [2] -0.036 | [3] -0.014 | [4] -0.023 | [5] 0.019 | [6] -0.037 | [7] -0.035 | [8] 0.006 | [9] 0.024 | [10] -0.044

SRSF7 (UniProt Q16629)
inactive: [1] -0.006 | [2] -0.053 | [3] 0.011 | [4] -0.056 | [5] -0.006 | [6] 0.047 | [7] 0.016 | [8] -0.088 | [9] 0.019 | [10] 0.034

SKP2 (UniProt Q13309)
inactive: [1] 0.047 | [2] -0.044 | [3] -0.004 | [4] 0.003 | [5] 0.045 | [6] -0.193 | [7] -0.035 | [8] 0.295 | [9] -0.015 | [10] -0.044

SPHK1 isoform 2 (UniProt Q9NYA1)
inactive: [1] 0.03 | [2] -0.034 | [3] -0.007 | [4] -0.071 | [5] 0.025 | [6] 0.084 | [7] -0.058 | [8] -0.028 | [9] -0.005 | [10] 0.052

SLC25A32 (UniProt Q9H2D1)
Chain of UniProt Q9H2D1 (Q9H2D1 whole entry, looked up): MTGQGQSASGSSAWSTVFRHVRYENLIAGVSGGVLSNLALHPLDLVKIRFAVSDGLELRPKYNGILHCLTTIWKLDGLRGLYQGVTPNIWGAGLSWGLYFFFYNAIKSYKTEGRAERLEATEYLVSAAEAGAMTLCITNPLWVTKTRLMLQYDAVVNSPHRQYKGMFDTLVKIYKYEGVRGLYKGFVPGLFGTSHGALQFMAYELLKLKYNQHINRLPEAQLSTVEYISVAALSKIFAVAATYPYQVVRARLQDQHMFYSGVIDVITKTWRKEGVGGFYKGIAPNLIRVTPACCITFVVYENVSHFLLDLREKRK
inactive: [1] 0.007 | [2] 0.033 | [3] 0.011 | [4] 0.043 | [5] -0.055 | [6] -0.015 | [7] 0.016 | [8] 0.023 | [9] -0.029 | [10] -0.026

STAU1 (UniProt O95793)
Chain of UniProt O95793 (O95793 whole entry, looked up): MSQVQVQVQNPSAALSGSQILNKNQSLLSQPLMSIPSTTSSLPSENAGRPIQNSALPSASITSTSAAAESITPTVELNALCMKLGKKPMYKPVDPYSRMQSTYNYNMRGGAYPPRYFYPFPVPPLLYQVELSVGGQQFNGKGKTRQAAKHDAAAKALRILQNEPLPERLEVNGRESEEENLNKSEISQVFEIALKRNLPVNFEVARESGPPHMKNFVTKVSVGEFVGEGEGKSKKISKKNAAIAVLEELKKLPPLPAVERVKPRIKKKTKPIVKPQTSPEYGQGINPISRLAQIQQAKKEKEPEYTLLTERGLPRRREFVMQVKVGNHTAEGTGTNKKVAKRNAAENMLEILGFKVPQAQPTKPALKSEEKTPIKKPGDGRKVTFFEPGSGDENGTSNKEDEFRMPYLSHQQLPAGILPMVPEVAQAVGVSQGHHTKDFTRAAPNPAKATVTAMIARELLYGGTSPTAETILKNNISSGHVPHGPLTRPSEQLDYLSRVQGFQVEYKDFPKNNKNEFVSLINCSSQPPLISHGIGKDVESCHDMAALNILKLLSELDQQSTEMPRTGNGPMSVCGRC
inactive: [1] -0.008 | [2] -0.024 | [3] -0.004 | [4] -0.002 | [5] 0.007 | [6] 0.003 | [7] -0.009 | [8] 0.037 | [9] 0.001 | [10] 0.005

STK38 (UniProt Q15208)
inactive: [1] -0.009 | [3] -0.003 | [4] 0.078 | [5] 0.064 | [6] -0.14 | [7] -0.029 | [9] 0.054 | [10] 0.036
active: [2] 0.858 | [8] 0.563

SMTN isoform 6 (UniProt P53814)
inactive: [1] -0.011 | [2] 0.134 | [3] -0.055 | [4] -0.022 | [5] 0.031 | [6] -0.065 | [7] -0.019 | [8] 0.021 | [9] -0.005 | [10] 0.089

TANK (UniProt Q92844)
active: [2] 0.461
inactive: [1] -0.067 | [3] 0.069 | [4] 0.04 | [5] 0.088 | [6] -0.053 | [7] -0.071 | [8] 0.161 | [9] 0.042 | [10] 0.01

SH3GL3 isoform 3 (UniProt Q99963)
inactive: [1] -0.075 | [2] -0.113 | [3] -0.067 | [4] 0.096 | [5] -0.007 | [6] -0.033 | [7] 0.029 | [8] 0.075 | [9] 0.024 | [10] -0.011

SQLE (UniProt Q14534)
inactive: [1] 0.082 | [2] 0.014 | [3] -0.09 | [4] -0.039 | [5] 0.024 | [6] 0.191 | [7] 0.018 | [8] -0.014 | [9] -0.032 | [10] -0.034

STIM1 (UniProt Q13586)
inactive: [1] -0.031 | [2] -0.019 | [3] -0.03 | [4] 0.001 | [5] -0.027 | [6] 0.023 | [7] -0.012 | [8] 0.009 | [9] 0 | [10] -0.031

SNRPD2 (UniProt K7EJB5)
inactive: [1] -0.081 | [2] 0.005 | [3] -0.026 | [4] -0.094 | [5] -0.084 | [6] -0.267 | [7] -0.075 | [8] -0.082 | [9] 0.044 | [10] 0

SMC3 (UniProt Q9UQE7)
inactive: [1] 0 | [2] -0.01 | [3] 0.024 | [4] 0.013 | [5] 0.024 | [6] 0.023 | [7] 0.002 | [8] 0 | [9] -0.003 | [10] 0.016

SMIM8 (UniProt Q96KF7)
Chain of UniProt Q96KF7 (Q96KF7 whole entry, looked up): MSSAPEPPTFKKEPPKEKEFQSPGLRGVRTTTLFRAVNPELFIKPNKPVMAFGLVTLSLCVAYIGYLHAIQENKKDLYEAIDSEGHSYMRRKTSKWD
inactive: [1] 0.059 | [2] -0.018 | [3] 0.032 | [4] 0.055 | [5] -0.023 | [6] 0.084 | [7] -0.033 | [8] -0.02 | [9] -0.045 | [10] -0.013

TARBP1 (UniProt Q13395)
inactive: [1] -0.045 | [2] 0.036 | [3] -0.03 | [4] -0.003 | [5] 0.046 | [6] -0.158 | [7] 0.007 | [8] 0.142 | [9] 0.007 | [10] -0.021

SMAD2 (UniProt Q15796)
inactive: [1] 0.025 | [2] 0.116 | [3] 0.006 | [4] -0.059 | [5] 0.011 | [6] -0.012 | [7] 0.055 | [8] 0.038 | [9] -0.015 | [10] 0.042
